Results: paper PMC5540273 (PLoS ONE, 2017)

Key:
Details in all cases: concentration: 1 μM, replicates: in singlicate; n = 1
[1] = tested on: SgK110
[2] = tested on: T1, TAK1
T1 construct: gene MAP3K7

[3] = tested on: TAOK1
[4] = tested on: TAOK2
[5] = tested on: TAOK3
[6] = tested on: TBK1
[7] = tested on: TEC
[8] = tested on: TESK1
[9] = tested on: TGFBR1
[10] = tested on: TGFBR2
[11] = tested on: TIE1
[12] = tested on: T2, TIE2
T2 construct: gene TEK

[13] = tested on: TLK1
[14] = tested on: TLK2
[15] = tested on: TNIK
[16] = tested on: TNK1
[17] = tested on: TNK2
[18] = tested on: TNNI3K
[19] = tested on: T3, TRKA
T3 construct: gene NTRK1

[20] = tested on: TRKB
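Further: KINOMEscan kinase panel screen.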

## Cc1cc(N2CCC(NS(=O)(=O)c3ccc(F)cc3)CC2)nc(Nc2cccc(C#N)c2)n1.O=C(O)C(F)(F)F [GSK1653537]
[1]
  %Inh: 6%
[2]
  %Inh: 0%
[3]
  %Inh: 0%
[4]
  %Inh: 0%
[5]
  %Inh: 0%
[6]
  %Inh: 1%
[7]
  %Inh: 0%
[8]
  %Inh: 9%
[9]
  %Inh: 0%
[10]
  %Inh: 11%
[11]
  %Inh: 3%
[12]
  %Inh: 0%
[13]
  %Inh: 5%
[14]
  %Inh: 0%
[15]
  %Inh: 0%
[16]
  %Inh: 0%
[17]
  %Inh: 11%
[18]
  %Inh: 0%
[19]
  %Inh: 0%
[20]
  %Inh: 0%

## CCc1nc(-c2cccc(C)c2)c(-c2ccnc(NC(=O)c3ccccc3)c2)s1
[1]
  %Inh: 18%
[2]
  %Inh: 35%
[3]
  %Inh: 0%
[4]
  %Inh: 0%
[5]
  %Inh: 0%
[6]
  %Inh: 10%
[7]
  %Inh: 18%
[8]
  %Inh: 0%
[9]
  %Inh: 32%
[10]
  %Inh: 0%
[11]
  %Inh: 0%
[12]
  %Inh: 0%
[13]
  %Inh: 13%
[14]
  %Inh: 0%
[15]
  %Inh: 62%
[16]
  %Inh: 27%
[17]
  %Inh: 9%
[18]
  %Inh: 0%
[19]
  %Inh: 17%
[20]
  %Inh: 0%

## C[C@@H]1CCN(C(=O)CO)C[C@@H]1N(C)c1ncnc2[nH]ccc12
[1]
  %Inh: 0%
[2]
  %Inh: 27%
[3]
  %Inh: 0%
[4]
  %Inh: 0%
[5]
  %Inh: 0%
[6]
  %Inh: 1%
[7]
  %Inh: 3%
[8]
  %Inh: 12%
[9]
  %Inh: 7%
[10]
  %Inh: 4%
[11]
  %Inh: 3%
[12]
  %Inh: 2%
[13]
  %Inh: 0%
[14]
  %Inh: 0%
[15]
  %Inh: 6%
[16]
  %Inh: 62%
[17]
  %Inh: 0%
[18]
  %Inh: 0%
[19]
  %Inh: 15%
[20]
  %Inh: 10%

## O=C(Nc1n[nH]c2nc(-c3ccco3)c(Br)cc12)c1ccc(CN2CCCC2)cc1.O=C(O)[C@H](O)[C@@H](O)C(=O)O [SB-742352]
[1]
  %Inh: 50%
[2]
  %Inh: 0%
[3]
  %Inh: 0%
[4]
  %Inh: 0%
[5]
  %Inh: 0%
[6]
  %Inh: 13%
[7]
  %Inh: 0%
[8]
  %Inh: 8%
[9]
  %Inh: 0%
[10]
  %Inh: 0%
[11]
  %Inh: 0%
[12]
  %Inh: 0%
[13]
  %Inh: 3%
[14]
  %Inh: 0%
[15]
  %Inh: 14%
[16]
  %Inh: 38%
[17]
  %Inh: 0%
[18]
  %Inh: 12%
[19]
  %Inh: 18%
[20]
  %Inh: 0%

## CNc1nccc(-c2c(-c3ccc(F)cc3)ncn2C2CCN(C)CC2)n1 [SB-222903]
[1]
  %Inh: 36%
[2]
  %Inh: 0%
[3]
  %Inh: 0%
[4]
  %Inh: 7%
[5]
  %Inh: 0%
[6]
  %Inh: 1%
[7]
  %Inh: 10%
[8]
  %Inh: 3%
[9]
  %Inh: 24%
[10]
  %Inh: 0%
[11]
  %Inh: 0%
[12]
  %Inh: 0%
[13]
  %Inh: 0%
[14]
  %Inh: 0%
[15]
  %Inh: 21%
[16]
  %Inh: 25%
[17]
  %Inh: 0%
[18]
  %Inh: 0%
[19]
  %Inh: 20%
[20]
  %Inh: 0%

## CNc1nccc(-c2c(-c3ccc(F)cc3)ncn2CCCN2CCOCC2)n1 [SB-222516]
[1]
  %Inh: 7%
[2]
  %Inh: 0%
[3]
  %Inh: 0%
[4]
  %Inh: 0%
[5]
  %Inh: 0%
[6]
  %Inh: 5%
[7]
  %Inh: 33%
[8]
  %Inh: 10%
[9]
  %Inh: 0%
[10]
  %Inh: 16%
[11]
  %Inh: 0%
[12]
  %Inh: 0%
[13]
  %Inh: 0%
[14]
  %Inh: 0%
[15]
  %Inh: 0%
[16]
  %Inh: 4%
[17]
  %Inh: 0%
[18]
  %Inh: 0%
[19]
  %Inh: 0%
[20]
  %Inh: 19%

## COC(=O)c1cccc(NC(=O)NCCNc2ccnc(Nc3ccc(F)cc3)n2)c1 [GSK1379883]
[1]
  %Inh: 0%
[2]
  %Inh: 0%
[3]
  %Inh: 0%
[4]
  %Inh: 0%
[5]
  %Inh: 0%
[6]
  %Inh: 16%
[7]
  %Inh: 0%
[8]
  %Inh: 23%
[9]
  %Inh: 13%
[10]
  %Inh: 0%
[11]
  %Inh: 0%
[12]
  %Inh: 0%
[13]
  %Inh: 1%
[14]
  %Inh: 0%
[15]
  %Inh: 0%
[16]
  %Inh: 0%
[17]
  %Inh: 14%
[18]
  %Inh: 0%
[19]
  %Inh: 19%
[20]
  %Inh: 0%

## O=C(CCO)NCCn1ccc2ncnc(Nc3ccc(Oc4cccc(C(F)(F)F)c4)c(Cl)c3)c21
[1]
  %Inh: 0%
[2]
  %Inh: 0%
[3]
  %Inh: 0%
[4]
  %Inh: 10%
[5]
  %Inh: 0%
[6]
  %Inh: 16%
[7]
  %Inh: 0%
[8]
  %Inh: 6%
[9]
  %Inh: 0%
[10]
  %Inh: 0%
[11]
  %Inh: 0%
[12]
  %Inh: 0%
[13]
  %Inh: 0%
[14]
  %Inh: 0%
[15]
  %Inh: 0%
[16]
  %Inh: 0%
[17]
  %Inh: 0%
[18]
  %Inh: 0%
[19]
  %Inh: 0%
[20]
  %Inh: 0%

## Cl.c1ccc(Cn2ncc3cc(Nc4ncnc5ccccc45)ccc32)cc1 [GW273749]
[1]
  %Inh: 0%
[2]
  %Inh: 0%
[3]
  %Inh: 0%
[4]
  %Inh: 0%
[5]
  %Inh: 0%
[6]
  %Inh: 23%
[7]
  %Inh: 0%
[8]
  %Inh: 0%
[9]
  %Inh: 6%
[10]
  %Inh: 0%
[11]
  %Inh: 0%
[12]
  %Inh: 0%
[13]
  %Inh: 15%
[14]
  %Inh: 0%
[15]
  %Inh: 0%
[16]
  %Inh: 0%
[17]
  %Inh: 12%
[18]
  %Inh: 0%
[19]
  %Inh: 0%
[20]
  %Inh: 0%

## Cn1ccc2ncnc(Oc3ccc(NC(=O)Nc4cccnc4)c(Cl)c3)c21
[1]
  %Inh: 49%
[2]
  %Inh: 12%
[3]
  %Inh: 0%
[4]
  %Inh: 0%
[5]
  %Inh: 0%
[6]
  %Inh: 5%
[7]
  %Inh: 6%
[8]
  %Inh: 0%
[9]
  %Inh: 0%
[10]
  %Inh: 0%
[11]
  %Inh: 18%
[12]
  %Inh: 0%
[13]
  %Inh: 13%
[14]
  %Inh: 0%
[15]
  %Inh: 1%
[16]
  %Inh: 0%
[17]
  %Inh: 0%
[18]
  %Inh: 0%
[19]
  %Inh: 0%
[20]
  %Inh: 0%
